Consider 42 sequences from PMC10726135, “HNF4α isoforms regulate the circadian balance between carbohydrate and lipid metabolism in the liver”.

Over roughly 18,000 sequences, “log2 normalized intensity” has its median near 0.39; the highest 2% begin near 6.6. Only a selection was taken, and the highest values are over-represented in it overall.

This test addresses T1, HNF4alpha2 (COS-7 nuclear extract) (Homo sapiens, UniProt P41235 1-474).
T1 sequence: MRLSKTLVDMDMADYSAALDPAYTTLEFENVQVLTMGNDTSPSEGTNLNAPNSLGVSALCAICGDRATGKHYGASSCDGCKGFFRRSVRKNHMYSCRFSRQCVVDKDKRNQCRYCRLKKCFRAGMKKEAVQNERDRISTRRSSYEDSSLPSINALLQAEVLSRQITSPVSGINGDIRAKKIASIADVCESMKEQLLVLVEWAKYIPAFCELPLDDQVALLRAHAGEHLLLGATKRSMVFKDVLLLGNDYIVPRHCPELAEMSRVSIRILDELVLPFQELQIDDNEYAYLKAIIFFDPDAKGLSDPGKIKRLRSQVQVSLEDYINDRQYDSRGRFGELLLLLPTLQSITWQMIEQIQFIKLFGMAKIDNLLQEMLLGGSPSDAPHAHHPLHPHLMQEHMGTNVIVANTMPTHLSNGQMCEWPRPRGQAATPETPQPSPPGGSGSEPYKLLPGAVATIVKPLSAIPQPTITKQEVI
Description: protein-binding microarray; COS-7 nuclear extract on double-stranded Agilent 4x180k PBM; binding buffer, salt, pH and temperature not given in the material; high values mean tight binding. The conditions noted are these: chain copies: 2; label: 3' end of strand 1 on the slide; dsDNA, one strand shown. The essentials:
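Nuclear extracts of COS-7 cells transiently transfected with a human HNF4α isoform were applied to a custom Agilent SurePrint G3 4x180k array bearing ~44,000 double-stranded ~60-nt test sequences, each in quadruplicate. The bound protein was imaged on an Agilent G2565CA scanner at 2-µm resolution. Binding signal is the normalized, background-corrected gProcessedSignal from Agilent software.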
Consider “GTTTACTCATGTGGTCCTAAGACTGACCTTGCCTAGGGAGATTAGAGTATCGGTCGA”, for which the binding signal amounted to 3.77 log2 normalized intensity.

“GCAAAGGTCAGCTCATTCCCTAGGGCTCGGGCCTAGGGAGATTAGAGTATCGGTCGA”: the binding signal worked out at -0.876 log2 normalized intensity.

For “ACTGTAACCTTTGCCCCCCTGGGCTCAAGCGCCTAGGGAGATTAGAGTATCGGTCGA”, the binding signal amounted to 5.81 log2 normalized intensity.

Turning to “GTTATCTATGGAACATGGACTTTGAACCTCGCCTAGGGAGATTAGAGTATCGGTCGA”, the binding signal turned out to be 10.3 log2 normalized intensity.

Regarding “GAGTTGGGGACAAAGTTCAAGGTCCAGCCTGCCTAGGGAGATTAGAGTATCGGTCGA”, the binding signal is 5.28 log2 normalized intensity.

For the sequence “AGATGACCTTTGCCCTTGACTTTTTGTGGGGCCTAGGGAGATTAGAGTATCGGTCGA”, the binding signal turned out to be 7.08 log2 normalized intensity.

For the sequence “TAGACTTTGGACCTGGCCTGCGGGGTCAGGGCCTAGGGAGATTAGAGTATCGGTCGA”, the binding signal turned out to be 5.39 log2 normalized intensity.

As to “GAAGGAGCACCAATGACCTTTGACCCTTCTGCCTAGGGAGATTAGAGTATCGGTCGA”, the binding signal came out at 11.1 log2 normalized intensity.

As for “AAGGGCTGAGGTTAAAGTCCACATTCTTTAGCCTAGGGAGATTAGAGTATCGGTCGA”, the binding signal was 5.76 log2 normalized intensity.

For the sequence “GACATCTGGAAATGTTTGTAGGGACTTTGAGCCTAGGGAGATTAGAGTATCGGTCGA”, the binding signal is 4.28 log2 normalized intensity.

Consider “TAATCAGAGCAGGAATTCTGATCTTTGACCGCCTAGGGAGATTAGAGTATCGGTCGA”, for which the binding signal stood at 7.18 log2 normalized intensity.

For the sequence “CTTTGGTATGGACTGATATTCAAACAGGTCGCCTAGGGAGATTAGAGTATCGGTCGA”, the binding signal came to 1.31 log2 normalized intensity.

Consider “TATCTTCTTTCAGTGTTGACCTTTGAACATGCCTAGGGAGATTAGAGTATCGGTCGA”, for which the binding signal came to 8.83 log2 normalized intensity.

Consider “AGGTACAAACATACTTAGGATTTTTGTGCCGCCTAGGGAGATTAGAGTATCGGTCGA”, for which the binding signal was 0.442 log2 normalized intensity.

In the case of “TATAAAGGTCAACTGCCCTCTCAAATTACAGCCTAGGGAGATTAGAGTATCGGTCGA”, the binding signal came to 1.51 log2 normalized intensity.

Consider “CACCCCCATCTATGCACTCTCACCTTGGGGGCCTAGGGAGATTAGAGTATCGGTCGA”, for which the binding signal is 0.591 log2 normalized intensity.

In the case of “CCCCCACTGCCTGACCCCAAGTAATAGCCGGCCTAGGGAGATTAGAGTATCGGTCGA”, the binding signal turned out to be 5.25 log2 normalized intensity.

“ATGTTGGGCAACTACCTCAAAGTTTTGTTAGCCTAGGGAGATTAGAGTATCGGTCGA”: the binding signal was found to be 0.0615 log2 normalized intensity.

As to “TCTCGGTCAAACCTTTGACCCTTTATAATCGCCTAGGGAGATTAGAGTATCGGTCGA”, the binding signal was determined as 5.95 log2 normalized intensity.

With “GAAAAGGCCTGACCTTTGCCCTCTGGCCCTGCCTAGGGAGATTAGAGTATCGGTCGA”, the binding signal was 9.1 log2 normalized intensity.

Take “GTGCTGACCTCCTGTCTCATCCTGTGACCAGCCTAGGGAGATTAGAGTATCGGTCGA”: the binding signal is 1.42 log2 normalized intensity.

In the case of “GTCCCAGGGCAAAGGTCACCAGCTAAGCTGGCCTAGGGAGATTAGAGTATCGGTCGA”, the binding signal is 5.83 log2 normalized intensity.

With “AGTCTAACTTTGGACTTTTATGTTAAGATCGCCTAGGGAGATTAGAGTATCGGTCGA”, the binding signal was 2.25 log2 normalized intensity.

In the case of “GTTGCTTCCACCTATGAGTCTGTAAAGTCAGCCTAGGGAGATTAGAGTATCGGTCGA”, the binding signal came out at 0.468 log2 normalized intensity.

Take “ATGACCTCTTTTAGTAACTGACTTTAACTTGCCTAGGGAGATTAGAGTATCGGTCGA”: the binding signal is 1.5 log2 normalized intensity.

Regarding “GGACAATCATTGTGCAACCTGGACATTGGCGCCTAGGGAGATTAGAGTATCGGTCGA”, the binding signal was 2.08 log2 normalized intensity.

As to “TGACCTTTGTCCTGGCACAACTGGATGGTGGCCTAGGGAGATTAGAGTATCGGTCGA”, the binding signal was 5 log2 normalized intensity.

Take “CAATTAGAGCAAAGGTTACTGCAGAGAAGAGCCTAGGGAGATTAGAGTATCGGTCGA”: the binding signal stood at 1.54 log2 normalized intensity.

On to “CTATCATTATCTCTCACTGCAGAAACTCTGGCCTAGGGAGATTAGAGTATCGGTCGA”, for which the binding signal came out at 1.35 log2 normalized intensity.

With “AATGGAAGAATCACAGTGTGGGGCAAATCTGCCTAGGGAGATTAGAGTATCGGTCGA”, the binding signal amounted to -0.752 log2 normalized intensity.

Regarding “CTTATCTACTTTAAGATTTGACCCTTGGCCGCCTAGGGAGATTAGAGTATCGGTCGA”, the binding signal amounted to 7.08 log2 normalized intensity.

In the case of “GTGGGAGAAAGCTTTGGACTTTGGGCTGTGGCCTAGGGAGATTAGAGTATCGGTCGA”, the binding signal amounted to 5.72 log2 normalized intensity.

Turning to “GTCAAACTTTGGACCCACTGCAGGATTGGAGCCTAGGGAGATTAGAGTATCGGTCGA”, the binding signal was 3.52 log2 normalized intensity.

On to “AAGACTTTGGACTTTGGACCTGAGGCTTTTGCCTAGGGAGATTAGAGTATCGGTCGA”, for which the binding signal turned out to be 9.84 log2 normalized intensity.

As for “CAGAAAAATGGAGCAGCTCTGTATTGAGATGCCTAGGGAGATTAGAGTATCGGTCGA”, the binding signal is -0.99 log2 normalized intensity.

“CTTACTTGGCATCATCAAACAAGATTTATCGCCTAGGGAGATTAGAGTATCGGTCGA”: the binding signal worked out at -0.732 log2 normalized intensity.

For “TATGACCTTTGCTTTTCAAGATTTTACCTAGCCTAGGGAGATTAGAGTATCGGTCGA”, the binding signal worked out at 2.14 log2 normalized intensity.

For the sequence “TGGATCATGTGTCTGAGCAAGTTTCCTCCTGCCTAGGGAGATTAGAGTATCGGTCGA”, the binding signal stood at -0.544 log2 normalized intensity.

“TTGGCTCTTATGTCCCTCCTGACCTTTGGAGCCTAGGGAGATTAGAGTATCGGTCGA”: the binding signal is 8.6 log2 normalized intensity.

As to “CATTTTACAGTGCCATTTATCAGTGATTTCGCCTAGGGAGATTAGAGTATCGGTCGA”, the binding signal came out at 0.854 log2 normalized intensity.

With “AGGAGTGTCTTTCTCCTTGAACACAGTGTTGCCTAGGGAGATTAGAGTATCGGTCGA”, the binding signal was 1.25 log2 normalized intensity.

For “GCCCCCGCAGACCCAGTCTTAGGGACTAAGGCCTAGGGAGATTAGAGTATCGGTCGA”, the binding signal stood at 3.86 log2 normalized intensity.
